This note sets out measurements from PMC7819943, “Rice protein-binding microarrays: a tool to detect cis-acting elements near promoter regions in rice”.

The full ranking holds about 39,000 sequences; the median of “fluorescence intensity (a.u.)” is about 4,300, and the highest 2% start at about 39,000. The sample holds the highest values, similar sequences and a random draw of the others, so the mix is not that of the screen.

The target in the assay is T1, OsSMF1 (Oryza sativa, UniProt Q6ZLB0 1-436).
T1 sequence: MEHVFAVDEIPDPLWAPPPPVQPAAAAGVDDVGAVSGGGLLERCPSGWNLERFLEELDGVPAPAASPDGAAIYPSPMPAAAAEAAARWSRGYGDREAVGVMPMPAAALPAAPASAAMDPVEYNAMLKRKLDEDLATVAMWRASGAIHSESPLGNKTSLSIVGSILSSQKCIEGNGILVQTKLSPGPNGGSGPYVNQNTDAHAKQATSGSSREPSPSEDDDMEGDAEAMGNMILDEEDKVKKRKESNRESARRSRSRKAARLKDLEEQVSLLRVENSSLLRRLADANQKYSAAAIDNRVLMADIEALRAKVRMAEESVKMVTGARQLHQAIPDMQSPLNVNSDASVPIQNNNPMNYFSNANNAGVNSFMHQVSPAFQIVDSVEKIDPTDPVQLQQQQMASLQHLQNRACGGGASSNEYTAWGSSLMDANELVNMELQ
As to the kind of experiment: protein-binding microarray (RPBM); PBS, 2% BSA, 51.3 ng/ul salmon testes DNA, 50 uM zinc acetate, 200 nM TF, 25 C, 1 h; high values mean tight binding. Conditions: protein: recombinant; tags: N-terminal polyhistidine and DsRed monomer fusion (pET32a); chain copies: 2; label: CyDye5-dUTP incorporated in the synthesized complementary strand; 3' TTTTT single-stranded linker to array surface; dsDNA, one strand shown. In outline:
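Binding signal here means per-feature fluorescence intensity in arbitrary units. The values were read on an Axon 4000B scanner after a custom Agilent array, double-stranded by primer extension with Cy5-dUTP, was incubated with 200 nM protein at 25 °C for 1 h in PBS with 2% BSA, salmon testes DNA and 50 µM zinc acetate, then washed. The proteins were transcription factors with an N-terminal polyhistidine tag and DsRed, expressed in E. coli BL21-CodonPlus and purified on Ni–NTA.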
Regarding “CCTGCAGCCAGGTCCTCGTATCATAGATGACGACGACTTCCGGAGTCACCTAGTGCAG”, the binding signal is 4660 fluorescence intensity (a.u.).
As for “AATGTTTGGGTTCGAATTTAGTGGGTGGGTTTGGAGTTTGCGGAGTCACCTAGTGCAG”, the figure is 4670 fluorescence intensity (a.u.); as for “GAAAGCTAGAAGAGAAATTGACCTGGATTGAGTTTTGTGCCGGAGTCACCTAGTGCAG”, 4170 fluorescence intensity (a.u.); as for “TGCATCACACGTACACATCTATCCATCGATCCAGTCCGCCCGGAGTCACCTAGTGCAG”, 4610 fluorescence intensity (a.u.).
As for “GTTATCGTCATTACGTCAATACGTGTTTTCGAAAATAATTCGGAGTCACCTAGTGCAG”, the figure is 4860 fluorescence intensity (a.u.); as for “AGTTGATAGGAGTAGCTTGAAGAAGCAGAGACAGCTAGATCGGAGTCACCTAGTGCAG”, 37600 fluorescence intensity (a.u.); as for “TCTTCAAACTTCCAACTTTTCCATCACATCAAAACTTTCCCGGAGTCACCTAGTGCAG”, 3340 fluorescence intensity (a.u.).
As for “AGAGCCCACCAGCTGCACCGGCGTGGCATCGTCCACTTGGCGGAGTCACCTAGTGCAG”, the figure is 5060 fluorescence intensity (a.u.).
With “GGTTTTGGAGAGCGGTTTCACTGACGTGGCAGTGTTGACCCGGAGTCACCTAGTGCAG”, the binding signal is 22900 fluorescence intensity (a.u.).
As to “TGGTGTGTAATTTGTGCAAATTCTAAGCAAATGCAAATTGCGGAGTCACCTAGTGCAG”, the binding signal is 17200 fluorescence intensity (a.u.).
With “ACCCATTTTCAGTGGCAGGGTTATTGACACCACACTCACACGGAGTCACCTAGTGCAG”, the binding signal was 3140 fluorescence intensity (a.u.).
Consider “CGATATACGTACACATGTGACATGACGTAATTTTACATCCCGGAGTCACCTAGTGCAG”, for which the binding signal was 4320 fluorescence intensity (a.u.).
As for “GTGTTCCGCAGCGGCCGGGAGACGCGCCGGCTTGTCCCCTCGGAGTCACCTAGTGCAG”, the figure is 42300 fluorescence intensity (a.u.); as for “CCTAATTAATCCATAATTATCAAAAGTTTACTGTAGCATCCGGAGTCACCTAGTGCAG”, 27800 fluorescence intensity (a.u.).
Then “GTCGCGCGCTTGGTGGCTTGCAAGAACCAGCTCCACCGCGCGGAGTCACCTAGTGCAG”, with 3300 fluorescence intensity (a.u.).
As for “CTCCTCTCCTCTCTTCTCCACATCCACAAGAAATTTCGTACGGAGTCACCTAGTGCAG”, the figure is 3630 fluorescence intensity (a.u.); as for “CACTCCAGAACCAAACGTTTGATGACTCTCTGCTTTTGCGCGGAGTCACCTAGTGCAG”, 4570 fluorescence intensity (a.u.); as for “GGCCCACGTGGGTCCCACACTGACTCAGCTGCCACGTGGGCGGAGTCACCTAGTGCAG”, 38600 fluorescence intensity (a.u.).
Turning to “CATGAGGAGGATGCTGACGTCTCGAGGTGAAGGCCGCAATCGGAGTCACCTAGTGCAG”, the binding signal is 4970 fluorescence intensity (a.u.).
Then “TTCGCTGACACGCCCCGTCCACTCTTGTCCACGCTGCGCCCGGAGTCACCTAGTGCAG”, with 3380 fluorescence intensity (a.u.); and “AGTACTAGTTGGAATCATATGTGTCTATGGAGTATATTTTCGGAGTCACCTAGTGCAG”, with 3160 fluorescence intensity (a.u.).
Then “AAACACGCGGCATGGCGTGCCGCGATGCAGTCGGAGATGGCGGAGTCACCTAGTGCAG”, with 48600 fluorescence intensity (a.u.).
As for “GCCGCTACAAACCGTGGGCAAGACGTGTCGCCATGGGAGCCGGAGTCACCTAGTGCAG”, the figure is 4560 fluorescence intensity (a.u.).
